Reference: PubChem BioAssay (NCATS)
Inconclusive results are not listed. Calls of active or inactive are those of the source. Unless noted, calls come from the whole dose curve; as a rule, active = well fitted curve in the direction sought with a large enough effect; inconclusive = small, poorly fitted or top-dose-only effect, or another doubt; inactive = no such curve, though single readings can be large; an effect the other way counts as inactive or inconclusive. Residues, ends and D or L forms follow the SMILES beside them. *: point of attachment. Cbz = O=C(OCc1ccccc1)*

Columns and labels:
[1] = Cytometric Cell-Based qHTS for Inhibitors of the mTORC1 Signaling Pathway in MEF (Tsc2-/-, p53-/-) Cells (AID 2660);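 note: Tsc2 and p53 null MEFs carrying empty vector with compound for 24 h; percent of cells above a phospho-rpS6 to PI ratio cutoff in each well; series mostly up to about 38 µM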
Method in brief: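 Immunofluorescence qHTS of rpS6 Ser235/236 phosphorylation: MEFs (Tsc2-/-, p53-/-) treated 24 h, 37 C, in DMEM + 10% FBS. Alexa-488 signal normalized to PI count, referenced to rapamycin (7.5 nM) and DMSO; PI cell number recorded for viability.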

[2] = High Content Imaging Cell-Based qHTS for Inhibitors of the mTORC1 Signaling Pathway in MEF (Tsc2-/-, p53-/-) Cells (AID 2666);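 note: percent of cells scored positive for phospho-rpS6 Ser235/236 immunostaining by imaging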
Method in brief: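 Cells were plated, dosed with compound after 24 hrs, and incubated another 24 hrs at 37 degree Celsius. Fixed cells were immunostained for phospho-rpS6 Ser235/236 and counterstained, and the normalized signal was scored as % active cells against rapamycin and DMSO controls.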

[3] = High Content Imaging Cell-Based qHTS for Inhibitors of the mTORC1 Signaling Pathway in MEF Cells (AID 2667);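 note: Tsc2-/- p53-/- MEFs stably re-expressing wild-type Tsc2 exposed 24 h; series mostly up to about 38 µM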
Method in brief: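 Immunofluorescence for rpS6 phosphorylation in MEFs of Tsc2-/-, p53-/- background rescued with WT Tsc2. Compound exposure lasted 24 hrs. Inhibition was scored against rapamycin-treated control wells.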

[4] = Cytometry Cell-Based qHTS for Inhibitors of the mTORC1 Signaling Pathway in MEF cells (AID 2668);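 note: Tsc2-/- p53-/- mouse embryonic fibroblasts stably re-expressing wild-type Tsc2; percent cells positive for phospho-rpS6 Ser235/236 relative to propidium iodide stain; series mostly up to about 38 µM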
Method in brief: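 Tsc2-/-, p53-/- MEFs re-expressing WT Tsc2; cpd 24 hrs, 37 degree Celsius; PFA fix, Alexa-488 p-rpS6 (Ser235/236) Ab 2 hrs RT, PI counterstain; Acumen 488nm scan; p-S6/PI ratio → % positive cells; PI count = viability.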

[5] = biological target: Ubiquitin carboxyl-terminal hydrolase 2 (Homo sapiens) (UniProt O75604); assay: qHTS Validation Assay for Inhibitors of Ubiquitin-specific Protease USP2a Using CHOP2 as the Reporter (AID 463106)
Method in brief: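 10nM USP2 core + cpd, 30min RT; add 25nM Ub-CHOP2/25nM substrate; 60min RT; FI 485/531nm. Buffer Tris pH 8.0, CaCl2, BME, CHAPS. Norm. to NEM = 100% inhibition; time-zero read flags fluorescent artifacts.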

[6] = biological target: DNA polymerase III PolC-type (Bacillus subtilis (strain 168)) (UniProt P13267); assay: qHTS Validation Assay for the Inhibitors of DNA Replication in Gram-Positive Bacteria (AID 485295);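 note: reconstituted holoenzyme with PolC plus beta clamp SSB and primase; PicoGreen fluorescence of double-stranded DNA made on primed circular M13 template; series mostly up to about 57 µM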
Method in brief: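 First, compound is mixed with the reconstituted replication complex and held at room temperature. Next, circular single-stranded M13Gori with nucleotides starts synthesis. Finally, PicoGreen in EDTA halts the reaction and stains double-stranded product for fluorescence reading.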

[7] = biological target: Tumor susceptibility gene 101 protein (Homo sapiens) (UniProt Q99816); assay: qHTS Validation Assay for Iinhibitors of HIV-1 Budding by Blocking the Interaction of PTAP/TSG101 (AID 485342; calls by dose curve)
Method in brief: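 Binding of a FITC-tagged PTAP-motif peptide (50 nM) to the Tsg101 binding domain (10 uM) is monitored by fluorescence polarization. Compounds are pin-delivered before peptide addition, and incubation runs 20 min at room temperature.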

[8] = qHTS Validation Assay to Find Inhibitors of Chronic Active B-Cell Receptor Signaling (AID 485345; active = well fitted curve in the direction sought with a large enough effect in the main read-out, with a control signal flat, not every such curve was filed as active)
Method in brief: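 Read-out: ratio of filter-corrected green (IkappaBalpha fusion) to red (native) luciferase signal in doxycycline-induced TMD8 cells after 4 h at 37C. Titration spanned 46 uM–3 nM; Data were normalised to basal cells and 10 uM MG-132 wells.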

[9] = biological target: Beta-2 adrenergic receptor (Homo sapiens) (UniProt P07550); assay: qHTS validation assay of beta-arrestin-biased ligands of beta2-adrenergic receptor (AID 485366)
Method in brief: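 Arrestin-recruitment (Tango) reporter: ligand-bound beta2-AR recruits beta-arrestin, releasing tTA, which upregulates luciferase. Titrations of up to 46 microM incubated 18 hr at 37 degrees C before luminescent readout.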

[10] = Quantitative high throughput screen for delayed death inhibitors of the malarial parasite plastid, 96 hour incubation (AID 488745); note: nearly all actives have a fitted effect of over 70% in size; note: potency is the fitted concentration of half-maximal effect
Method in brief: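 P. falciparum carrying an integrated firefly luciferase reporter, grown in erythrocytes (2% hematocrit, 0.1% parasitemia final) in RPMI 1640/0.5% Albumax, was exposed to compound for 96 h (two generations) at 37 C, 5% CO2. Luminescence decrease indicated growth inhibition.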

[11] = Quantitative high throughput screen for delayed death inhibitors of the malarial parasite plastid, 48 hour incubation (AID 488752); note: nearly all actives have a fitted effect of over 65% in size
Method in brief: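 Erythrocytes infected with P. falciparum carrying an integrated firefly luciferase reporter (2% hematocrit, 0.1% parasitemia final) were exposed to compounds in RPMI 1640/0.5% Albumax for 48 h at 37 C, 5% CO2. Growth inhibition was scored as reduced luminescence.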

[12] = biological target: Thioredoxin reductase 1, cytoplasmic (Rattus norvegicus) (UniProt O89049); assay: qHTS Assay for Inhibitors of Mammalian Selenoprotein Thioredoxin Reductase 1 (TrxR1) (AID 488773); conditions: Potency: inhibition;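 note: drop in NADPH fluorescence over an 8 min run after selenite addition; series mostly up to about 57 µM; nearly all actives have a fitted effect of over 40% in size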
Method in brief: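 Steps: enzyme (90 nM) plus NADPH (400 uM final), 5 min at ~22 deg C; compound added, 15 min; selenite (400 uM final) added; fluorescence followed for 8 min. Concentration-response curves derived from the normalized delta values.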

[13] = biological target: M-phase phosphoprotein 8 (Homo sapiens) (UniProt Q99549); assay: qHTS Validation Assay for Inhibitors for MPP8 Chromodomain Interactions with Methylated Histone Tails (AID 488949);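 note: 50 nM MPP8 with 50 nM peptide preformed then compounds added for 30 min; AlphaScreen signal from MPP8 chromodomain bound to biotinylated H3K9me3 peptide; top concentration of the series differs between compounds; nearly all actives have a fitted effect of over 55% in size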
Method in brief: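 50 nM MPP8 + 50 nM b-H3K9me3 peptide, PBS pH 7.4/0.01% Tween-20, 30 min RT; + cpd 30 min RT; + AlphaScreen donor/Ni-chelate acceptor beads 10 ug/mL final, 30 min dark; luminescence read.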

[14] = biological target: Chromobox protein homolog 1 (Homo sapiens) (UniProt P83916); assay: qHTS Validation Assay for Inhibitors of HP1-beta Chromodomain Interactions with Methylated Histone Tails (AID 488953);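 note: loss of AlphaScreen luminescence from HP1-beta binding biotinylated H3K9me3 peptide; series mostly up to about 110 µM; nearly all actives have a fitted effect of over 50% in size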
Method in brief: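 HP1-beta (50 nM) was preincubated 30 min at room temperature with biotinylated H3(1-18)K9me3 peptide (50 nM) in PBS pH 7.4, 0.01% Tween-20, then with compounds 30 min. AlphaScreen signal was read after streptavidin donor/nickel chelate acceptor beads (10 ug/mL final).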

[15] = biological target: Methanococcus maripaludis chaperonin (MmCpn) (UniProt Q6LX38); assay: High-Throughput Screening for Modulators of Cytosolic Chaperonin Activity: MmCpn Primary Screen (AID 488978);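 note: 50 nM MmCpn enzyme hydrolysing 30 µM ATP at 37 °C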
Method in brief: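 Steps: chaperonin 50 nM final; add compound, 5 min RT; start with ATP, 30 uM final; hold 10 min at 37C; add ADP Transcreener HTRF reagent, 5 min; read ex 320, em 590 and 665 nm.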

[16] = biological target: ATP-dependent 6-phosphofructokinase (Trypanosoma brucei brucei) (UniProt O15648); assay: qHTS Validation Assay to Find Inhibitors of T. brucei phosphofructokinase (AID 485368)
Method in brief: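 Steps: substrate mix (0.5 mM F6P, 0.1 mM ATP, MgCl2, TEA pH 8.0); compound; 1.25 nM T. brucei PFK; 45 min RT; ATP depletion 10 min; ADP-to-ATP detection 10 min; luminescence read; curve fitting and classification.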

[17] = biological target: Thioredoxin reductase 1, cytoplasmic (Rattus norvegicus) (UniProt O89049); assay: qHTS Assay for Substrates of Mammalian Selenoprotein Thioredoxin Reductase 1 (TrxR1) (AID 488772);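 note: NADPH fluorescence in the first read after selenite addition and not the 8 min delta; series mostly up to about 57 µM; a drop in NADPH fluorescence below the no-compound background marks a TrxR1 substrate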
Method in brief: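 Quantitative HTS in Tris-HCl buffer at pH 7.5 with EDTA and Tween-20, using rat TrxR1, 400 uM NADPH and 400 uM selenite (final). A fall in initial NADPH fluorescence relative to background marked substrate behaviour.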

[18] = biological target: Flap endonuclease 1 (Homo sapiens) (UniProt P39748); assay: qHTS Validation Assay for the Inhibitors of Human Flap endonuclease 1 (FEN1) (AID 488816)
Method in brief: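 Readings taken at 0 and 15 min after starting the reaction with 50 nM (final) substrate supplied the signal. Compounds had first sat with 10 nM FEN1 reagent for 15 min at room temperature. Values come from Hill-equation concentration-response fits.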

[19] = Validation screen for small molecules that induce DNA re-replication in MCF 10A normal breast cells (AID 463097); note: nearly all actives have a fitted effect of over 60% in size
Method in brief: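 Image-based qHTS: normal breast cells are incubated with compound for 48 hr, stained with Hoechst, and scanned for total nuclear fluorescence. Compounds raising the fraction of nuclei with elevated DNA content count as re-replication inducers.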

Measured: Potency

Chromobox protein homolog 1 (Homo sapiens), sequence (P83916 whole entry, looked up): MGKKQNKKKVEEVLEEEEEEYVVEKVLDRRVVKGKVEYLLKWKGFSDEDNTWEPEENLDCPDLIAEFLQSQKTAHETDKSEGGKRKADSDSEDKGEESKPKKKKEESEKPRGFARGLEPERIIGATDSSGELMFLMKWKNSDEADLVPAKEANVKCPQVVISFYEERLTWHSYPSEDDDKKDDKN
Ubiquitin carboxyl-terminal hydrolase 2 (Homo sapiens), sequence (O75604 whole entry, looked up): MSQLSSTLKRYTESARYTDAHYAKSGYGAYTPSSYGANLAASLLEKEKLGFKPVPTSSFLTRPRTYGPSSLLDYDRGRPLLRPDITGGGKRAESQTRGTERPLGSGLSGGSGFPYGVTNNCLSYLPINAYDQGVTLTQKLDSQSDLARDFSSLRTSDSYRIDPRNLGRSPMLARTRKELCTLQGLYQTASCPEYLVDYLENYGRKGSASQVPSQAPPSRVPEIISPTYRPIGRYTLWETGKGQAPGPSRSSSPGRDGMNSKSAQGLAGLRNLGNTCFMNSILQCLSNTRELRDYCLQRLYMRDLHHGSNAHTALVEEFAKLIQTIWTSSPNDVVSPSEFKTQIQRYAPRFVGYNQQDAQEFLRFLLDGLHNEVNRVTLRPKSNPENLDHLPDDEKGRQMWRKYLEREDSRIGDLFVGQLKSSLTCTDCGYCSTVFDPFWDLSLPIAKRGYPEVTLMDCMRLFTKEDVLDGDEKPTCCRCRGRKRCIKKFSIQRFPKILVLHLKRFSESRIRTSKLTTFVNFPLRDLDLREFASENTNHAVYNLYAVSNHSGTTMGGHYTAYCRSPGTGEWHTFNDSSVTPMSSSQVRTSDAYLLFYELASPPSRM
Flap endonuclease 1 (Homo sapiens), sequence (P39748 whole entry, looked up): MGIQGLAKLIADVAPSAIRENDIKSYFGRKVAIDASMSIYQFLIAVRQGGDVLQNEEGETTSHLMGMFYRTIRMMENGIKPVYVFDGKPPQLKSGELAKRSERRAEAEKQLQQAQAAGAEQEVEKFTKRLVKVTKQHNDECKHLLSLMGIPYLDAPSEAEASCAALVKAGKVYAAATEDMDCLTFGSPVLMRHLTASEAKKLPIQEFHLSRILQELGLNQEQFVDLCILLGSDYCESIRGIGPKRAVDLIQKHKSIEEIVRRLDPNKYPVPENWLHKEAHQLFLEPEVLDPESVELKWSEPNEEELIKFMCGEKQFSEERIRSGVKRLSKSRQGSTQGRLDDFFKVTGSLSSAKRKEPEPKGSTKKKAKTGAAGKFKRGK
M-phase phosphoprotein 8 (Homo sapiens), sequence (Q99549 whole entry, looked up): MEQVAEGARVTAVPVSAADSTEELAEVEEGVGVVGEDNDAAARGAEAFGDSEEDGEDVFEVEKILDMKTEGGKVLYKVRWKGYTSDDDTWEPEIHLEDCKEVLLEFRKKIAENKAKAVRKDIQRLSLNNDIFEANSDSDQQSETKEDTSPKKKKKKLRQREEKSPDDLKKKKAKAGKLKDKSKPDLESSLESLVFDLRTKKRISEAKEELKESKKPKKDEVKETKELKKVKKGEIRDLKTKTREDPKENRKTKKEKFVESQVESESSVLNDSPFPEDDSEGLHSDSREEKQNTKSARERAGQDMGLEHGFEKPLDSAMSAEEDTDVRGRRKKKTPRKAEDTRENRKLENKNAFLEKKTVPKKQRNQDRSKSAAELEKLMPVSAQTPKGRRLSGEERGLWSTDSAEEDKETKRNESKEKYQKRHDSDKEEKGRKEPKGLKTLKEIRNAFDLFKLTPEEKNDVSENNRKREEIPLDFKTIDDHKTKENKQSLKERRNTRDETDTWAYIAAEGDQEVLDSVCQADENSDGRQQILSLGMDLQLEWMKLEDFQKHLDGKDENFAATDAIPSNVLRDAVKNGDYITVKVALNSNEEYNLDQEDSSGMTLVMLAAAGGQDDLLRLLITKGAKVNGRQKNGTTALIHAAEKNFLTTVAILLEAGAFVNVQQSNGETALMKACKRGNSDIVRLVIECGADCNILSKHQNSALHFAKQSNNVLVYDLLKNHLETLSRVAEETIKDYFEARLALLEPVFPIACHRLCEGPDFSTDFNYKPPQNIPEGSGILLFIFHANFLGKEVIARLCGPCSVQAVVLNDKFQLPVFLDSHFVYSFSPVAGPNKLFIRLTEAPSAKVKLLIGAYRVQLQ
ATP-dependent 6-phosphofructokinase (Trypanosoma brucei brucei), sequence (O15648 whole entry, looked up): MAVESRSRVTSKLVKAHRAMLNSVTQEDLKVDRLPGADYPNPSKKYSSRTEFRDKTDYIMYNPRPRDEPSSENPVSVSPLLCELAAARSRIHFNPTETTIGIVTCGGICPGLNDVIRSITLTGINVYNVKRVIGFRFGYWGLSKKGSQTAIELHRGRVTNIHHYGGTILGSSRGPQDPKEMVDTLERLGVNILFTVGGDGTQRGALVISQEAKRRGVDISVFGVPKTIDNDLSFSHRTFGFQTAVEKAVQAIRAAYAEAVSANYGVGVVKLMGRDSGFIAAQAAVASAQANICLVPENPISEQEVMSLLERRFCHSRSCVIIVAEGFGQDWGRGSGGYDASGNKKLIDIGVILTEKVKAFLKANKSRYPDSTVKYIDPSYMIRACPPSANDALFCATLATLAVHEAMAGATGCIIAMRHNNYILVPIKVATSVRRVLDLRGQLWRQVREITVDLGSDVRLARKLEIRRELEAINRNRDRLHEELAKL
Tumor susceptibility gene 101 protein (Homo sapiens), sequence (Q99816 whole entry, looked up, the tested form may be a part): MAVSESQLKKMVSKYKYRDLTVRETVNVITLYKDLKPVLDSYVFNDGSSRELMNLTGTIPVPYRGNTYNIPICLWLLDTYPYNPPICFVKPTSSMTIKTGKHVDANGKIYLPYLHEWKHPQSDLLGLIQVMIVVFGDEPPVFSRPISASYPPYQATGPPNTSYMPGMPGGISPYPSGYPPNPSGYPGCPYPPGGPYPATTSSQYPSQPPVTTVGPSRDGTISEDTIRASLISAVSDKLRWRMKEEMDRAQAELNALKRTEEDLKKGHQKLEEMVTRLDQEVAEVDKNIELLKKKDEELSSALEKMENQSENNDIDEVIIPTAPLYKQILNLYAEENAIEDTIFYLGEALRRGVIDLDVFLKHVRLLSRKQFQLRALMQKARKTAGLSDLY
Thioredoxin reductase 1, cytoplasmic (Rattus norvegicus), sequence (O89049 whole entry, looked up): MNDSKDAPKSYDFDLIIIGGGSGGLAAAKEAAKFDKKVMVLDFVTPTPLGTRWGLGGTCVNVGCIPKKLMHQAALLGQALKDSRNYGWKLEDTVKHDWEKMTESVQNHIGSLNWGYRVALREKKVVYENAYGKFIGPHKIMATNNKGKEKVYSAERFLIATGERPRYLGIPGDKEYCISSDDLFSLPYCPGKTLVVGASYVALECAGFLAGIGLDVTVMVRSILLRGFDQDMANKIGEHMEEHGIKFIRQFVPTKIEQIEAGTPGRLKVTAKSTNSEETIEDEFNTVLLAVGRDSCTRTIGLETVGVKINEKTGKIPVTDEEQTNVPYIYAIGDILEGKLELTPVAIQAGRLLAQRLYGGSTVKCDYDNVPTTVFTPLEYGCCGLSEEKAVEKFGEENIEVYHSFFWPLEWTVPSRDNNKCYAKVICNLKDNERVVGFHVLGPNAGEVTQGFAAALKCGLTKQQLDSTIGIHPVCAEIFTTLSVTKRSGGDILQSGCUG
DNA polymerase III PolC-type (Bacillus subtilis (strain 168)), sequence (P13267 whole entry, looked up): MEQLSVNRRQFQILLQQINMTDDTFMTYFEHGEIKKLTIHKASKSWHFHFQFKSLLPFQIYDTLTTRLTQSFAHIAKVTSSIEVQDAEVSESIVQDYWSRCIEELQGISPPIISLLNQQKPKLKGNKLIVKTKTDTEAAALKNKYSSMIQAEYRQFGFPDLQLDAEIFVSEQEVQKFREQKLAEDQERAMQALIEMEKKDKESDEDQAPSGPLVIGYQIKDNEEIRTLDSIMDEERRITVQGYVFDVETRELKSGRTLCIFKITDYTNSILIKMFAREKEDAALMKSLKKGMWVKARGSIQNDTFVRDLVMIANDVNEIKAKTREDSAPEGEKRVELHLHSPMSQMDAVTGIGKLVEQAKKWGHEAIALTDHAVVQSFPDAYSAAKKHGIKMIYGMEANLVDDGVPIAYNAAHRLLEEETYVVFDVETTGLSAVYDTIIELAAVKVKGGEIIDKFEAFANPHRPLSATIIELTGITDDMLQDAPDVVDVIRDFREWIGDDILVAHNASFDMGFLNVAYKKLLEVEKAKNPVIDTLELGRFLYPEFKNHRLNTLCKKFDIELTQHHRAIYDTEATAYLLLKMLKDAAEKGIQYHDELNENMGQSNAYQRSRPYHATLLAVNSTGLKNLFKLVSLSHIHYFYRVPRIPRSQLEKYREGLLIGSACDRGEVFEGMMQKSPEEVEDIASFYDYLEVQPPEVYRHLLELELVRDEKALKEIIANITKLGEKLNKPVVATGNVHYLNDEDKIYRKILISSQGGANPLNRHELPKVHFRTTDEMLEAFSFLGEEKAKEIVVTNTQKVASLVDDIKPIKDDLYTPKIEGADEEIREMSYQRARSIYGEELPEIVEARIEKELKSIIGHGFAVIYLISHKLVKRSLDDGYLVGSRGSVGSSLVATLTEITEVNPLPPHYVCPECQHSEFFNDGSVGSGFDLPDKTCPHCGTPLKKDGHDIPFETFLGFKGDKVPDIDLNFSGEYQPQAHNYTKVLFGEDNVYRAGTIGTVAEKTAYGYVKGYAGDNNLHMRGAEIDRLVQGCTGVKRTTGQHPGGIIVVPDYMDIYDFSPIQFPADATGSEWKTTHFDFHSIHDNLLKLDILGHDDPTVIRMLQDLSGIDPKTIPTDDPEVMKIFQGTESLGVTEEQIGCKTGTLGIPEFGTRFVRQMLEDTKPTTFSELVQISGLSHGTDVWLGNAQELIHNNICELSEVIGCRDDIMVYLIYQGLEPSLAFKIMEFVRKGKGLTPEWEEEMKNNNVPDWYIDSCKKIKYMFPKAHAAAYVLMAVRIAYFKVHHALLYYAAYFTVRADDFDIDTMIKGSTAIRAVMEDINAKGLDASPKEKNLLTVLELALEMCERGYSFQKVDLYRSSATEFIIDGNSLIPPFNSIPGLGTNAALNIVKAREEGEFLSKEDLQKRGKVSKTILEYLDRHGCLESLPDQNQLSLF

CCCCCCC/C=C\CCCCCCCCC(=O)O
inactive: [1] | [2] | [3] | [4] | [5] | [6] | [7] | [8] | [9] | [10] | [11] | [12] | [13] | [14] | [15]

CC(C)[C@H](NC(=O)OCc1ccccc1)C(=O)N[C@H](C=O)Cc1ccccc1 (Cbz-Val-Phe-aldehyde)
active: [10] 2330 nM
inactive: [1] | [2] | [3] | [4] | [5] | [6] | [7] | [8] | [9] | [16] | [17] | [12] | [18] | [13] | [14] | [15]

Cc1nc2n(c(=O)c1CCN1CCC(c3noc4cc(F)ccc34)CC1)CCCC2O (stereo not drawn)
inactive: [1] | [2] | [3] | [4] | [5] | [6] | [7] | [8] | [9] | [16] | [17] | [12] | [13] | [14] | [15]

Nc1ncnc2c1nc(Sc1ccc(Cl)cc1)n2[C@H]1OC2COP(=O)(O)O[C@@H]2C1O (stereo partly drawn)
inactive: [1] | [2] | [3] | [4] | [5] | [6] | [7] | [9] | [16] | [12] | [18] | [14] | [15]

O=c1[nH]c(=O)c2nc3ccccc3nc2[nH]1
inactive: [1] | [2] | [3] | [4] | [19] | [6] | [9] | [16] | [10] | [11] | [17] | [13] | [14] | [15]

N=C(N)SCCN
inactive: [1] | [2] | [3] | [4] | [19] | [6] | [7] | [9] | [10] | [11] | [17] | [12] | [18] | [14] | [15]

CCc1ccc2c(-c3cccc(Cl)c3)nc(=O)n(CC)c2n1
inactive: [1] | [2] | [3] | [4] | [5] | [6] | [7] | [9] | [17] | [13] | [14] | [15]

Fc1ccc(CN(C2=NCCN2)c2c(Cl)cccc2Cl)cc1
inactive: [1] | [2] | [3] | [4] | [19] | [6] | [7] | [9] | [16] | [17] | [12] | [18] | [13] | [14] | [15]

O=S(=O)(c1cccc2c(Cl)cccc12)N1CCCNCC1
inactive: [1] | [2] | [3] | [4] | [5] | [6] | [7] | [8] | [9] | [16] | [10] | [11] | [17] | [18] | [13] | [14] | [15]
